Experimental data from PubChem BioAssay AID493231 (Broad Institute, 2011).
Measured potencies and affinities stand elsewhere. Values without a mark were called inactive. How the calls were made is not given here.

Target: Acyl-homoserine lactone acylase PvdQ (Pseudomonas aeruginosa (strain ATCC 15692 / DSM 22644 / CIP 104116 / JCM 14847 / LMG 12228 / 1C / PRS 101 / PAO1)) (UniProt Q9I194)
Test: PvdQ acylase enzyme activity blockers – biochemical, fluorescence, plate reader and imaging, cherry-picks, dose response (AID 493231);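 further: 0% = neutral control wells and -100% = reference inhibitor wells; more negative values mean stronger inhibition of the acylase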
Details: purified PvdQ acylase, fluorogenic substrate; series mostly up to 10 µM; activity change, negative = inhibition: at the top concentration

Acyl-homoserine lactone acylase PvdQ (Pseudomonas aeruginosa (strain ATCC 15692 / DSM 22644 / CIP 104116 / JCM 14847 / LMG 12228 / 1C / PRS 101 / PAO1)), sequence (Q9I194 whole entry, looked up): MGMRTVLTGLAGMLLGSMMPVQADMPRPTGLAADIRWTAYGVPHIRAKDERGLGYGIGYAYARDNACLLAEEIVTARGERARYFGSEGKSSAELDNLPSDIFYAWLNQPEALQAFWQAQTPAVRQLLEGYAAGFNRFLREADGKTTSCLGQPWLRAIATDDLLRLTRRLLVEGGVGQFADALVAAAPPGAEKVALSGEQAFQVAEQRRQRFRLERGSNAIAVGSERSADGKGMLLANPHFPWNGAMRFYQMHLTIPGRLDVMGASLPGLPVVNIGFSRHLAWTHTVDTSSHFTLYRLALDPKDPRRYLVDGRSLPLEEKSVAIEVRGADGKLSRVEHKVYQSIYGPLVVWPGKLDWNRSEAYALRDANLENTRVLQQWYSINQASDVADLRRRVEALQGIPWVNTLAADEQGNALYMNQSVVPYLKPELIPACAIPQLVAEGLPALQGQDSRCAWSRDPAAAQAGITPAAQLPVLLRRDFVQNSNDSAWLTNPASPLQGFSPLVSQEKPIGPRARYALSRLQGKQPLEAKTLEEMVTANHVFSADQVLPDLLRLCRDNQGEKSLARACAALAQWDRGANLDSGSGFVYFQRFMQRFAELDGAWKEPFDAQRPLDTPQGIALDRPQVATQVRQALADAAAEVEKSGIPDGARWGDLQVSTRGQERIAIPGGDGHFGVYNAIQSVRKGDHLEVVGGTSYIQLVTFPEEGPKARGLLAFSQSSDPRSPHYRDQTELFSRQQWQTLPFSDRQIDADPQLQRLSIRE

SMILES	activity change, negative = inhibition [unspecified]
Cc1ccc(-c2nc3ccsc3c(=O)o2)cc1	-7.99
O=C(c1ccc(-c2ccccc2)cc1)C1CCCN(C(=O)c2cncs2)C1 (stereo unspecified)	8.65
O=C(Nc1nc2cc3c(cc2s1)OCO3)C1=COCCO1	-5.14
COc1ccc(Cl)cc1C(=O)Nc1ccc(N(C)C(C)=O)cc1	8.04
C=CCC1S/C(=N/N=C/c2cccs2)NC1=O (stereo unspecified)	3.34
O=C(O)c1cc2nccc(-c3ccco3)n2n1	-104
Cc1cc(=O)[nH]c(SCC(=O)Nc2ccc(Br)cn2)n1	6.43
COc1cccc(CN(C)CC(=O)NNC(=O)c2ccc(Cl)cc2)c1	-2.77
Cc1cc(C)cc(N2C(=O)CC(Sc3ccccc3C(=O)O)C2=O)c1 (stereo unspecified)	14.6
NC(=O)c1cc(Sc2ccccc2)nc2ccccc12	9.91
O=c1oc(-c2ccc(F)cc2)nc2ccsc12	-1.99
O=C(CSc1n[nH]c(=O)n1Cc1ccco1)c1ccc2c(c1)OCCO2	12.8
Cc1nn(S(=O)(=O)c2ccccc2)c(C)c1S(=O)(=O)N1CCOCC1	14.9
c1ccc2sc(-c3ccc4c(c3)OCO4)nc2c1	8.16
CCOc1ccccc1NC(=S)N1CCC(NC(=O)NC23CC4CC(CC(C4)C2)C3)CC1	0.032
Cc1ccc(S(=O)(=O)NCc2ccccn2)cc1C	8.94
Cc1cc(NC(=O)c2ccc(Br)c([N+](=O)[O-])c2)no1	7.95
CCCc1nc2sc3ccccc3c(=O)c2c(=O)n1Cc1ccccc1	11

SMILES	activity change, negative = inhibition [unspecified]
N#Cc1cc([N+](=O)[O-])ccc1Oc1cccc(/C=N/NC(=O)c2cccc(Cl)c2)c1	0.613
CN(c1ccc(C(=O)Nc2ccc3c(c2)OCCO3)cc1)S(C)(=O)=O	-1.33
CCOC(=O)c1[nH]c2c(c1C)C(=O)CC(c1ccco1)C2 (stereo unspecified)	-96.1
NC(=O)c1ccc(NC(=O)COC(=O)c2n[nH]c3ccccc23)cc1	5.19
CC(=O)c1ccc2c3c(cc(C)c2c1)CCCC3	1.76
COc1ccc(OC2CCN(S(=O)(=O)c3ccc(OC)c(OC)c3)CC2)cc1	4.97
CN(C)CCCN(Cc1cc2cc3c(cc2[nH]c1=O)OCO3)C(=S)Nc1cccc(Cl)c1	7.09
COc1ccc2cc(C)c3nnc(SCC(=O)Nc4cc(OC)c(OC)cc4C(=O)O)n3c2c1	12.9
Cc1ccc(-c2nc(CN(C)Cc3cccc4cnccc34)c(C)o2)s1	-7.83
Cc1ccc2nc(-c3ccc(NS(=O)(=O)c4ccc(F)cc4)cc3)sc2c1	30.7
Cc1cccc(Nc2nnc(SCC(=O)c3c(N)n(C4CC4)c(=O)[nH]c3=O)s2)c1	-7.02
CN1CCN(C(=O)c2cccn(Cc3ccc(C(F)(F)F)cc3)c2=O)CC1	8
CN1C=CC=C/C1=C1\SC(=S)N(Cc2ccccc2)C1=O	8.81
COc1ccccc1CNS(=O)(=O)CCNCCc1ccccc1	-100
O=C(O)c1ccc(N=Nc2c(O)ccc3ncccc23)cc1	0.421
COCC(=O)Oc1c(S(=O)(=O)c2ccc(C)cc2)c(C)nn1-c1ccccc1	2.79
O=C(O)c1cccc(CN2C(=O)c3ccccc3C2=O)c1	5
COc1ccc(-c2cc3ccccc3cn2)cc1	-0.188
